Test results: PubChem BioAssay (NCI)
Where “and” joins values, the source holds several entries; their conditions need not be identical. Equal values may be shown once. About 79,000 compounds went through this panel and 15% of them were active in at least one assay; those are over-represented in the sample as a whole. Some structures have more than one record in an assay (separate samples or runs), and their calls can disagree. Calls of active or inactive are those of the source. Cut-off read from the data, not from the text of the source: active = growth inhibition above about 70%; inactive = the rest.

What was measured:
[1] = NCI Yeast Anticancer Drug Screen. Data for the rad52 strain (AID 147);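 note: 0% = growth of vehicle-treated control cultures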; conditions: S. cerevisiae rad52 mutant growth inhibition, stronger effect = higher value
How it was run: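 Yeast strain carrying a DNA damage repair alteration was exposed to test compounds. Growth inhibition was measured relative to vehicle-treated controls.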

[2] = NCI Yeast Anticancer Drug Screen. Data for the wt1 strain (AID 149);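 note: 0% = growth of vehicle-treated wt1 cultures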; conditions: S. cerevisiae wt1 strain (SPY 50644) growth inhibition, stronger effect = higher value
How it was run: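 Measured: growth of wt1 yeast under compound versus vehicle treatment, reported as inhibition.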

[3] = NCI Yeast Anticancer Drug Screen. Data for the mgt1 strain (AID 153); conditions: S. cerevisiae mgt1 mutant growth inhibition, stronger effect = higher value
How it was run: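 Yeast mgt1 strain (DNA repair/cell-cycle alteration panel) exposed to compounds; growth inhibition measured relative to vehicle-treated controls.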

[4] = NCI Yeast Anticancer Drug Screen. Data for the rad50 strain (AID 155);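 note: 0% = growth of vehicle-only cultures of the same strain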; conditions: S. cerevisiae rad50 strain growth inhibition, stronger effect = higher value
How it was run: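 Growth of the mutant yeast was measured after compound exposure and referenced to vehicle-treated cultures.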

[5] = NCI Yeast Anticancer Drug Screen. Data for the mec2-1 strain (AID 157); conditions: S. cerevisiae mec2-1 strain, stronger effect = higher value
How it was run: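 mec2-1 yeast strain, carrying an alteration in DNA damage repair or cell cycle control, was exposed to compounds; growth inhibition was measured relative to vehicle-treated controls.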

[6] = NCI Yeast Anticancer Drug Screen. Data for the rad14 strain (AID 159);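 note: 0% = growth of vehicle-treated control cultures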; conditions: S. cerevisiae rad14 strain growth inhibition, stronger effect = higher value
How it was run: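 Here, inhibition of yeast growth was measured after compound exposure, using a strain with a genetic defect in DNA damage repair and vehicle-treated cultures as the reference.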

[7] = NCI Yeast Anticancer Drug Screen. Data for the sgs1 mgt1 strain (AID 161);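 note: 0% = growth of cultures given vehicle only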; conditions: S. cerevisiae sgs1 mgt1 strain, stronger effect = higher value
How it was run: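 Yeast cells carrying a defined DNA-repair defect were exposed to test compounds. Growth inhibition was measured relative to vehicle-treated controls.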

[8] = NCI Yeast Anticancer Drug Screen. Data for the CLN2oe strain (AID 163);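 note: 0% = growth of vehicle-only control cultures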; conditions: S. cerevisiae CLN2oe strain, stronger effect = higher value
How it was run: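 Yeast cells carrying a defined cell-cycle control alteration were exposed to test compounds. Growth inhibition was scored against vehicle-treated control cultures.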

[9] = NCI Yeast Anticancer Drug Screen. Data for the cln2 rad14 strain (AID 165);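 note: 0% = growth equal to vehicle treated cultures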; conditions: S. cerevisiae cln2 rad14 strain, stronger effect = higher value
How it was run: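 Yeast carrying cln2 and rad14 alterations (cell cycle control and DNA damage repair) were exposed to compounds. Growth inhibition was measured against vehicle-treated controls.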

[10] = NCI Yeast Anticancer Drug Screen. Data for the bub3 strain (AID 167); conditions: S. cerevisiae bub3 mutant strain, stronger effect = higher value
How it was run: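 Whole-cell yeast assay. The mutant strain was incubated with compounds, and growth inhibition was determined by comparison with vehicle-treated cells.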

[11] = NCI Yeast Anticancer Drug Screen. Data for the wt2 strain (AID 169);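 note: 0% = growth of vehicle-treated yeast cultures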; conditions: S. cerevisiae wt2 strain growth inhibition, stronger effect = higher value
How it was run: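 Yeast cells were exposed to test compounds, and growth inhibition was measured relative to vehicle-treated controls.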

[12] = NCI Yeast Anticancer Drug Screen. Data for the mlh1 strain (AID 171);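 note: 0% = growth of vehicle-treated control cultures of the same strain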; conditions: S. cerevisiae mlh1 strain growth inhibition, stronger effect = higher value
How it was run: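 Yeast carrying a defined genetic alteration in DNA damage repair or cell cycle control were exposed to test compounds. Growth inhibition was measured relative to vehicle-treated controls.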

[13] = NCI Yeast Anticancer Drug Screen. Data for the sgs1 strain (AID 173);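 note: 0% = growth of vehicle-only control cultures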; conditions: S. cerevisiae sgs1 mutant, stronger effect = higher value
How it was run: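 Yeast mutant strains carrying defined defects in DNA damage repair or cell cycle control were exposed to test compounds. Growth inhibition was scored against vehicle-treated controls.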

[14] = NCI Yeast Anticancer Drug Screen. Data for the mlh1 rad18 strain (AID 175); conditions: S. cerevisiae mlh1 rad18 strain growth inhibition, stronger effect = higher value
How it was run: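 Growth inhibition of the yeast strain was measured after compound exposure and expressed relative to vehicle-treated controls. The strain carries defined defects in DNA damage repair.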

[15] = NCI Yeast Anticancer Drug Screen. Data for the rad18 strain (AID 177); conditions: S. cerevisiae rad18 mutant growth inhibition, stronger effect = higher value
How it was run: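 Yeast carrying a defined DNA damage repair alteration were exposed to compounds. Growth inhibition was expressed relative to vehicle-treated controls.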

[16] = NCI Yeast Anticancer Drug Screen. Data for the rad50EPP+ strain (AID 151);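 note: 0% = growth of vehicle-treated control cultures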; conditions: S. cerevisiae rad50 mutant strain, stronger effect = higher value
How it was run: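 Yeast strain carrying rad50 alteration (rad50EPP+) exposed to compounds; growth inhibition measured relative to vehicle-treated controls.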

[17] = at 5.0 µM (retest, dose inferred, filed as 0.5)
[18] = at 50.0 µM (retest, dose inferred, filed as 5.0)

Measured: growth inhibition

CCOC(=O)c1cc([N+](=O)[O-])c(Sc2ncnc3nc[nH]c23)c([N+](=O)[O-])c1
active: [1]; at 33.0 µM 79% | [1]; at 100.0 µM 90% | [2]; at 100.0 µM 92% | [3]; at 33.0 µM 81% | [3]; at 100.0 µM 89% | [4]; at 33.0 µM 75% | [4]; at 100.0 µM 89% | [5]; at 33.0 µM 89% | [5]; [18] 75% | [5]; at 100.0 µM 91% | [6]; at 33.0 µM 72% | [6]; at 100.0 µM 87% | [8]; at 100.0 µM 83% | [10]; at 33.0 µM 88% | [10]; at 100.0 µM 88% | [11]; at 100.0 µM 85% | [12]; at 33.0 µM 90% | [12]; at 100.0 µM 90% | [13]; at 33.0 µM 71% | [13]; at 100.0 µM 87% | [14]; [18] 89% | [14]; at 50.0 µM 86.2% | [15]; at 33.0 µM 82% | [15]; at 100.0 µM 84%
inactive: [1]; at 1.2 µM 0% | [1]; at 3.7 µM 0% | [1]; at 11.0 µM 34% | [2]; at 1.2 µM -22% | [2]; at 3.7 µM -26% | [2]; at 11.0 µM -6% | [2]; at 33.0 µM 62% | [3]; at 1.2 µM -20% | [3]; at 3.7 µM -29% | [3]; at 11.0 µM 16% | [4]; at 1.2 µM -40% | [4]; at 3.7 µM -18% | [4]; [17] 31% | [4]; at 11.0 µM 11% | [4]; [18] 63% | [4]; at 50.0 µM 17.4% | [5]; at 1.2 µM -22% | [5]; at 3.7 µM -13% | [5]; [17] 29% | [5]; at 11.0 µM 38% | [5]; at 50.0 µM 58% | [6]; at 1.2 µM -34% | [6]; at 3.7 µM -23% | [6]; at 11.0 µM -3% | [7]; [17] 6% | [7]; [18] -13% | [7]; at 50.0 µM 56% | [8]; at 1.2 µM -18% | [8]; at 3.7 µM -2% | [8]; at 11.0 µM 29% | [8]; at 33.0 µM 49% | [9]; [17] -5% | [9]; [18] -64% | [9]; at 50.0 µM 60.3% | [10]; at 1.2 µM -19% | [10]; at 3.7 µM -7% | [10]; [17] 7% | [10]; at 11.0 µM 43% | [10]; [18] 34% | [10]; at 50.0 µM 33.1% | [11]; at 1.2 µM -31% | [11]; at 3.7 µM -25% | [11]; at 11.0 µM 2% | [11]; at 33.0 µM 46% | [12]; at 1.2 µM -28% | [12]; at 3.7 µM -23% | [12]; at 11.0 µM 50% | [13]; at 1.2 µM 13% | [13]; at 3.7 µM 13% | [13]; at 11.0 µM 41% | [14]; [17] 55% | [15]; at 1.2 µM -17% | [15]; at 3.7 µM 9% | [15]; at 11.0 µM 55%

O=C1Nc2ccccc2/C1=C/c1ccccc1
inactive: [1]; at 1.2 µM -2% | [1]; at 3.7 µM -1% | [1]; at 11.0 µM 7% | [1]; at 33.0 µM 37% | [16]; at 1.2 µM 0% | [16]; at 3.7 µM 1% | [16]; at 11.0 µM 10% | [16]; at 33.0 µM 35% | [16]; at 100.0 µM 53% | [3]; at 1.2 µM -6% | [3]; at 3.7 µM -22% | [3]; at 11.0 µM -8% | [3]; at 33.0 µM 17% | [4]; at 1.2 µM -3% | [4]; at 3.7 µM 1% | [4]; [17] -113% and -24% | [4]; at 11.0 µM 3% | [4]; at 33.0 µM 39% | [4]; [18] -9% and 10% | [5]; at 1.2 µM -3% | [5]; at 3.7 µM -5% | [5]; [17] -53% and -11% | [5]; at 11.0 µM -8% | [5]; at 33.0 µM 4% | [5]; [18] -56% and 30%
66.6% (inactive) and 97.2% (active): [5]; at 50.0 µM
active: [1]; at 100.0 µM 80% | [3]; at 100.0 µM 71% | [4]; at 50.0 µM 81.6% and 98% | [4]; at 100.0 µM 82%
